# Measurements: PMC11062922 (Nature Chemical Biology, 2023)
# Read-outs that look alike come from different tables or passages of the source.
# Key:
# Set-up in all cases: species or system human, MV4-11 + K-562 + COLO205 + SK-N-BE2 + OVCAR-8
# CDK9 = settings: read-out: apparent Kd, n = 1
# TGFBR2 = settings: read-out: apparent Kd, n = 1
# MTOR = settings: read-out: apparent Kd, n = 1
# PDGFRB = settings: read-out: apparent Kd, n = 1
# CSK = settings: read-out: apparent Kd; compound concentrations:100 nM and 1000 nM (sheet 'Samples'); n = 1
# EPHA1 = settings: read-out: apparent Kd; compound concentrations:100 nM and 1000 nM (sheet 'Samples'); n = 1
# EPHB3 = settings: read-out: apparent Kd; compound concentrations:100 nM and 1000 nM (sheet 'Samples'); n = 1
# CDK2 = settings: read-out: apparent Kd, n = 1
# CDC42BPA = settings: read-out: apparent Kd, n = 1
# CDC42BPG = settings: read-out: apparent Kd, n = 1
# CIT = settings: read-out: apparent Kd; compound concentrations:100 nM and 1000 nM (sheet 'Samples'); n = 1
# PKN2 = settings: read-out: apparent Kd; compound concentrations:100 nM and 1000 nM (sheet 'Samples'); n = 1
# PRKG1 = settings: read-out: apparent Kd; compound concentrations:100 nM and 1000 nM (sheet 'Samples'); n = 1
# ROCK1 = settings: read-out: apparent Kd; compound concentrations:100 nM and 1000 nM (sheet 'Samples'); n = 1
# PIK3CG = settings: read-out: apparent Kd; compound concentrations: 100 nM and 1000 nM (sheet 'Samples'), CATDS: 0.22323444695651501; n = 1
# [1] = compound concentrations:100 nM and 1000 nM (sheet 'Samples')
smiles,measurement,setting,value
c1cnn2ncc(-c3ccnc(Nc4ccc5c(c4)OCCO5)n3)c2c1 [GW806290X],potency estimated from few doses,"CDK9; compound concentrations: 100 nM and 1000 nM (sheet 'Samples'), CATDS: 6.9114282023058901E-2",99.5 nM
same,potency estimated from few doses,"TGFBR2; compound concentrations: 100 nM and 1000 nM (sheet 'Samples'), CATDS: 6.1295123324086299E-2",123 nM
CNc1cc(-c2ccc3c(N)n[nH]c3c2)nc(N)n1 [GSK2224810A],potency estimated from few doses,MTOR; [1],475 nM
CC(C)Oc1ccc2c(-c3ccnc(Nc4ccc(N5CCN(C)CC5)cc4)n3)cnn2n1 [GW696155X],potency estimated from few doses,PDGFRB; [1],2040 nM
CS(=O)(=O)CCn1c(=O)c(Oc2ccc(F)cc2F)cc2cnc(NC3CCOCC3)nc21 [RO5027956-000],potency estimated from few doses,CSK,1540 nM
same,potency estimated from few doses,EPHA1,724 nM
same,potency estimated from few doses,EPHB3,2330 nM
NS(=O)(=O)c1ccc(NC=C2C(=O)Nc3ccc4ncsc4c32)cc1 [GW589933X],potency estimated from few doses,"CDK2; compound concentrations: 100 nM and 1000 nM (sheet 'Samples'), CATDS: 6.9687110689249002E-2",65.8 nM
same,potency estimated from few doses,"CDK9; compound concentrations: 100 nM and 1000 nM (sheet 'Samples'), CATDS: 2.7445436907685701E-2",414 nM
same,potency estimated from few doses,"PDGFRB; compound concentrations: 100 nM and 1000 nM (sheet 'Samples'), CATDS: 2.1122847549312301E-2",826 nM
Cc1occc1-c1nc(N)c(OC[C@@H](N)Cc2c[nH]c3ccccc23)cc1-c1cc2c(C)n[nH]c2cn1 [GSK1660450B],potency estimated from few doses,CDC42BPA; [1],34.6 nM
same,potency estimated from few doses,CDC42BPG; [1],65.4 nM
same,potency estimated from few doses,CIT,135 nM
same,potency estimated from few doses,PKN2,2110 nM
Cl.Cl.NCC(NCc1ccc(-c2ccnc3[nH]ccc23)s1)c1ccccc1.NCC(NCc1ccc(-c2ccnc3[nH]ccc23)s1)c1ccccc1 (stereo not shown) [GSK1321565A],potency estimated from few doses,PRKG1,1060 nM
NS(=O)(=O)c1cccc(-c2ccc3c(NC(=O)C4CC4)n[nH]c3c2)c1 [SB-741905],potency estimated from few doses,"MTOR; compound concentrations: 100 nM and 1000 nM (sheet 'Samples'), CATDS: 0.166958544620607",626 nM
CCn1c(-c2nonc2N)nc2cncc(Br)c21 [SB-738004],potency estimated from few doses,CDC42BPA; [1],2130 nM
same,potency estimated from few doses,CDK9; [1],1120 nM
same,potency estimated from few doses,PKN2,122 nM
same,potency estimated from few doses,ROCK1,181 nM
CC(C)N1CC(=O)N(C)c2cnc(Nc3cccc(S(=O)(=O)CCN4CCOCC4)c3)nc21 [BI00009348],potency estimated from few doses,PIK3CG,109 nM
Cn1cc(C2=C(c3ccc(OC[C@@H](O)CO)cc3)C(=O)NC2=O)c2ccccc21 [RO3208546-000],potency estimated from few doses,"MTOR; compound concentrations: 100 nM and 1000 nM (sheet 'Samples'), CATDS: 4.7243035246753197E-2",730 nM
O=C1N=C(NCc2ccccc2Br)S/C1=C\c1ccc2ncccc2c1 [RO4506918-000],potency estimated from few doses,"CDC42BPG; compound concentrations: 100 nM and 1000 nM (sheet 'Samples'), CATDS: 7.9298685313138301E-2",1370 nM
NS(=O)(=O)c1ccc(N/N=C2\C(=O)Nc3ccc4ncccc4c32)cc1 [GW305178X],potency estimated from few doses,"CDK2; compound concentrations: 100 nM and 1000 nM (sheet 'Samples'), CATDS: 0.10178285521581799",134 nM
same,potency estimated from few doses,"CDK9; compound concentrations: 100 nM and 1000 nM (sheet 'Samples'), CATDS: 4.6560668202509002E-2",1210 nM
COc1cc[nH]c1/C=C1\C(=O)Nc2ccc(F)c(C#C[C@@H](O)[C@@H](N)[C@@H](C)O)c21 [RO0283120-000],potency estimated from few doses,CDK9; [1],1130 nM
same,potency estimated from few doses,TGFBR2; [1],1600 nM
CNCC1CCn2c(c(C3=C(c4cn(C)c5ccccc45)C(=O)NC3=O)c3ccccc32)C1 (stereo not shown) [RO0318676-000],potency estimated from few doses,"CDK2; compound concentrations: 100 nM and 1000 nM (sheet 'Samples'), CATDS: 2.9072745389082302E-2",1540 nM
O=C1N=C(NCCc2ccccc2Cl)S/C1=C\c1ccc2ncccc2c1 [RO4498484-000],potency estimated from few doses,"CDC42BPA; compound concentrations: 100 nM and 1000 nM (sheet 'Samples'), CATDS: 5.5434431749678797E-2",2450 nM
NS(=O)(=O)c1ccc(N/N=C2\C(=O)Nc3ccc(-c4cnco4)cc32)cc1 [GW276655_KCGS],potency estimated from few doses,CDK2; [1],983 nM
CCn1c(-c2nonc2N)nc2cncc(C(=O)N3CC[C@H](N)C3)c21.Cl [SB-772077-B],potency estimated from few doses,CDC42BPA; [1],1170 nM
same,potency estimated from few doses,CIT,1450 nM
same,potency estimated from few doses,PKN2,73.8 nM
same,potency estimated from few doses,PRKG1,95.9 nM
